The values that follow come from PubChem BioAssay (NCATS).

Activity calls are given as the source filed them. Where a call stands in place of a potency, no number is given. The call rests on the fitted dose curve; in most records, active means well fitted inhibition curve with a large enough effect; inconclusive means small, poorly fitted or top-dose-only effect; inactive means flat fitted curve, though single readings scatter.

The target of this test is Luciferin 4-monooxygenase (Photinus pyralis) (UniProt P08659). The test is described as follows: Primary firefly luciferase (FLuc) qHTS assay for identification of artifact compounds. (AID 1845220). Further: nearly all actives have a fitted effect of over 60% in size. As to conditions: purified firefly luciferase, luminescence, 5 min; series mostly up to 54.1 µM. The method in brief: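 Titrated compounds were incubated 15 min at RT, protected from light, with luciferin and ATP at 10 uM; reaction started with 10 nM FLuc, luminescence imaged at 5 min, and concentration-response fitted by Hill equation.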
Background: In qHTS, concentration-response curves come from the screen itself.
As to `CN(C)CCC(c1ccccc1)c1ccccn1` (stereo not given), the Potency result is “inactive”.
In the case of `O=C(O)CCc1nc(-c2ccccc2)c(-c2ccccc2)o1`, the Potency result is “inactive”.
As for `CC(C)NCC(O)COc1cccc2[nH]ccc12` (stereo not given), the Potency result is “inactive”.
In the case of `COc1ccccc1N1CCN(CCCNc2cc(=O)n(C)c(=O)n2C)CC1`, the Potency entry is “inactive”.
`CCN(CC)CCNC(=O)c1ccc(N)cc1`: the Potency entry was “inactive”.
Under `CC(=O)O[C@]1(C(C)=O)CC[C@H]2[C@@H]3C=C(Cl)C4=CC(=O)[C@@H]5C[C@@H]5[C@]4(C)[C@H]3CC[C@@]21C` stands “inactive”; under `Clc1ccc(Cn2c(CN3CCCC3)nc3ccccc32)cc1`, “inactive”.
The entry for `CCN1CCC[C@H]1CNC(=O)c1cc(S(N)(=O)=O)ccc1OC` is “inactive”; for `COC(=O)[C@@H]1[C@H]2C[C@H]3c4[nH]c5ccccc5c4CCN3C[C@@H]2CC[C@@H]1O` it is “inactive”.
On to `CCCNC(=O)NS(=O)(=O)c1ccc(Cl)cc1`, for which the Potency result was “inactive”.
